NP40-soluble protein abundance data for 5 targets are collected here from the supplement of paper PMC6411743.

Compound in this assay: Nc1nc2c(ncn2[C@@H]2O[C@H](COP(=O)(O)OP(=O)(O)OP(=O)(O)O)[C@@H](O)[C@H]2O)c(=O)[nH]1 [guanosine triphosphate]
The experiment in a line: NP40-soluble protein abundance relative to vehicle (solubility fold change) (ratio); higher = more soluble protein in presence of GTP. As for the experimental part: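 Solubility proteome profiling in Jurkat crude lysate. Lysate was treated with Mg-GTP (0.1-10 mM) for 10 min at room temperature and 3 min at 37 °C, then solubilised with 0.8% NP40 and benzonase, followed by ultracentrifugation. Proteins were quantified by TMT10 LC-MS/MS; the value is the NP40-soluble abundance relative to the NP40-processed vehicle, from 3 independent experiments.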

± gives the standard deviation of the averaged measurements. The full data set covers some 5,400 targets. This sample favours those with the largest changes.

UniProt Q86U86, sequence (Q86U86 whole entry): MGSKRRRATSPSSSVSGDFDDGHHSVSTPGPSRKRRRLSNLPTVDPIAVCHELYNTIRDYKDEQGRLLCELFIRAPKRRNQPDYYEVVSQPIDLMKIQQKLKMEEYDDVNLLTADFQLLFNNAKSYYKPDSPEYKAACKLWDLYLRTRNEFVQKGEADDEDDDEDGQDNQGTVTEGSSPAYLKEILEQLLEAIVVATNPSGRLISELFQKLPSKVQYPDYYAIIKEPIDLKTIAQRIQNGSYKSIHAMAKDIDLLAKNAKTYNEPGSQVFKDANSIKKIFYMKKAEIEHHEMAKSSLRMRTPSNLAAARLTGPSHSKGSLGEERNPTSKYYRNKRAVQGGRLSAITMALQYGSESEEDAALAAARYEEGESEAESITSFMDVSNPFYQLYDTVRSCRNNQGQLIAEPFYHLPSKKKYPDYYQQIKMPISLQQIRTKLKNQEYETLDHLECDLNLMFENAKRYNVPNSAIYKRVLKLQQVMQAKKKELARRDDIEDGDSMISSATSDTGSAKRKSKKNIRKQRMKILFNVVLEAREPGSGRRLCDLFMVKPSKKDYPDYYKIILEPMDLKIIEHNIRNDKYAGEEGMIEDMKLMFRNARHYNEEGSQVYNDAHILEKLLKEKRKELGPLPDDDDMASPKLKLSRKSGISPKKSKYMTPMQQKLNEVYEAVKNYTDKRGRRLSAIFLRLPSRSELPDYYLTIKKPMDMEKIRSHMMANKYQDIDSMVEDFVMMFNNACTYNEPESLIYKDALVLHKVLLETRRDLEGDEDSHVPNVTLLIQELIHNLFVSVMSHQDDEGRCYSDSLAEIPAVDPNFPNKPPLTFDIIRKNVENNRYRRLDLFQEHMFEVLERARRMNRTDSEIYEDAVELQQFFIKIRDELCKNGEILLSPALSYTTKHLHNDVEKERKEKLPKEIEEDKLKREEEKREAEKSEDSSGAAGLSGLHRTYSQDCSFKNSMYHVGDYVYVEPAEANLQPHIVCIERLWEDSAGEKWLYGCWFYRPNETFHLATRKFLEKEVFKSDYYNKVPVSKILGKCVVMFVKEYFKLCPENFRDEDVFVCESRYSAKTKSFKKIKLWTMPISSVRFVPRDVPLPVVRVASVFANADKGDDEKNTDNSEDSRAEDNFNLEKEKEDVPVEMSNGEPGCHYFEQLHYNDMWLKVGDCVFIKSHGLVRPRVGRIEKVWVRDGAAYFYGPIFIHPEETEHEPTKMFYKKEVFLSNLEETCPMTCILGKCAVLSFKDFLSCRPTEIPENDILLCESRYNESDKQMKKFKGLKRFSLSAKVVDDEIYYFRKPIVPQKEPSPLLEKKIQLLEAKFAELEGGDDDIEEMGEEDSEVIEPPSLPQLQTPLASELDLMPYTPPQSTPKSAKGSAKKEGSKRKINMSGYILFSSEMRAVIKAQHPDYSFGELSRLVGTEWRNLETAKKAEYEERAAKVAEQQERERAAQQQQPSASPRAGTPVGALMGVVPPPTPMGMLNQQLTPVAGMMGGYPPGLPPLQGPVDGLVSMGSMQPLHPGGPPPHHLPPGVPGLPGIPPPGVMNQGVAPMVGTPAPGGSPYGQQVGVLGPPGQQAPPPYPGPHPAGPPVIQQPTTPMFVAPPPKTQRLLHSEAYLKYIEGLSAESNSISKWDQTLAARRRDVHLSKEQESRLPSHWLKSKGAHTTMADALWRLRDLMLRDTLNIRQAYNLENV
UniProt Q15172, sequence (Q15172 whole entry): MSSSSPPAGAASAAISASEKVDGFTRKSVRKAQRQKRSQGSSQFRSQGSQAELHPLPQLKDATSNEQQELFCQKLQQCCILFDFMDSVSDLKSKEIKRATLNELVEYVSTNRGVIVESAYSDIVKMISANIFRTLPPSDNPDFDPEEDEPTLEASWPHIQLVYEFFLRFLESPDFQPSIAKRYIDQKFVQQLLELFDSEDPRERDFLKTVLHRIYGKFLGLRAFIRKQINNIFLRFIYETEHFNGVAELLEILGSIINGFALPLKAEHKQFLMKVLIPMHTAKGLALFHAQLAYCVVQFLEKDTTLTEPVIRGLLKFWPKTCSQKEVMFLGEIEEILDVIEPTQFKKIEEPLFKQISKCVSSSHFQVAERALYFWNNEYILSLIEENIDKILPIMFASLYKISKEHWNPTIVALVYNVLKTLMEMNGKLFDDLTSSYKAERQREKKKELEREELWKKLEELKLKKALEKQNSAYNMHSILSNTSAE
UniProt Q92696, sequence (Q92696 whole entry): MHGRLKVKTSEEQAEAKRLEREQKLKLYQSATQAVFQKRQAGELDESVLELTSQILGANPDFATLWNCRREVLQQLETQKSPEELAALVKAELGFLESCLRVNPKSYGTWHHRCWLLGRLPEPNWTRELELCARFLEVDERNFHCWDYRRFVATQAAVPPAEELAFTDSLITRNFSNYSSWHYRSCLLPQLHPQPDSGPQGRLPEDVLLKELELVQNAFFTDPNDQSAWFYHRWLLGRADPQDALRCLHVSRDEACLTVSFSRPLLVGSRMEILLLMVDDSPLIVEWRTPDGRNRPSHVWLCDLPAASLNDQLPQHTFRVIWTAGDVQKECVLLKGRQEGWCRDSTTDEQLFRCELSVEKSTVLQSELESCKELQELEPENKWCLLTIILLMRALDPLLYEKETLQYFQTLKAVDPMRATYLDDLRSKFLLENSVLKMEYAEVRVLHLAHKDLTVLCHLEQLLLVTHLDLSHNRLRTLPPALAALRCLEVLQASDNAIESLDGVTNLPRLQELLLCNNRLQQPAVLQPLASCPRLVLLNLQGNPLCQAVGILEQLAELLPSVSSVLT
UniProt Q86U44, sequence (Q86U44 whole entry): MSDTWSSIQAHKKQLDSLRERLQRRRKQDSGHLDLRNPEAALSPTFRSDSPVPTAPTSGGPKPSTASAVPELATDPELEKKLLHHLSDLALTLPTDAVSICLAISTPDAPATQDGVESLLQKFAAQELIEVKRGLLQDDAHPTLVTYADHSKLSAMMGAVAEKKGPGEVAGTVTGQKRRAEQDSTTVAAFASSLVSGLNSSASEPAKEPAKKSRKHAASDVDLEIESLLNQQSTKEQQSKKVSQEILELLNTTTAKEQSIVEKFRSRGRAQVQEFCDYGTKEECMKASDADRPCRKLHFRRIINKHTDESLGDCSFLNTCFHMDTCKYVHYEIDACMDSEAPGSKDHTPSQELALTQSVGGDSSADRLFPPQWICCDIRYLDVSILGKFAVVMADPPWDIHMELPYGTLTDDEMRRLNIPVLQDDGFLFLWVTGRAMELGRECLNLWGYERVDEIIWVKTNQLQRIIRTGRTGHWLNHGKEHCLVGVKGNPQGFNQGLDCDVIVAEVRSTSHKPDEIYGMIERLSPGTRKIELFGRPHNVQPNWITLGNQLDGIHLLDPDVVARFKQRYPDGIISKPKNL
UniProt Q8IZ81, sequence (Q8IZ81 whole entry, one chain of several): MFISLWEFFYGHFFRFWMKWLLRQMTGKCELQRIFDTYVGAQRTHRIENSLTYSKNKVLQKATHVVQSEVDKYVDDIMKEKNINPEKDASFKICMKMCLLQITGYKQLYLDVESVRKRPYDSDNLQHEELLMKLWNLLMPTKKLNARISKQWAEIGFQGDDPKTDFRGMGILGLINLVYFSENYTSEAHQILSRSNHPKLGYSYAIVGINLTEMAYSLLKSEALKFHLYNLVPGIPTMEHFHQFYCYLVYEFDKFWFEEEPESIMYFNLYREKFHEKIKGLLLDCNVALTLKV

For the target METTL3 (UniProt Q86U44), the NP40-soluble protein abundance reads like this: (concentration: 0.1mM) 0.967 ± 0.058; (concentration: 0.5mM) 1.01 ± 0.061; (concentration: 1mM) 0.969 ± 0.062; (concentration: 2mM) 0.948 ± 0.076; (concentration: 4mM) 0.911 ± 0.06; (concentration: 6mM) 0.932 ± 0.058. Besides, the NP40-soluble protein abundance is, setting by setting: (concentration: 8mM) 0.92 ± 0.085; (concentration: 10mM) 0.931 ± 0.063.

For the target “UniProt Q86U86|Q86U86-8|Q86U86-2|Q86U86-4|Q86U86-5|Q86U86-7|Q86U86-9”, the NP40-soluble protein abundance is 1.07 ± 0.048 (concentration: 0.1mM); 1.14 ± 0.078 (concentration: 0.5mM); 1.21 ± 0.092 (concentration: 1mM); 1.38 ± 0.11 (concentration: 2mM); 1.53 ± 0.12 (concentration: 4mM); 1.61 ± 0.16 (concentration: 6mM). Moreover, the NP40-soluble protein abundance (concentration: 8mM) is 1.72 ± 0.16 and the NP40-soluble protein abundance (concentration: 10mM) was 1.78 ± 0.18.

On to PPP2R5A (UniProt Q15172), for which the NP40-soluble protein abundance runs as follows: (concentration: 0.1mM) 1.04 ± 0.063; (concentration: 0.5mM) 0.993 ± 0.046; (concentration: 1mM) 0.939 ± 0.011; (concentration: 2mM) 0.9 ± 0.033; (concentration: 4mM) 0.877 ± 0.048; (concentration: 6mM) 0.864 ± 0.04. The NP40-soluble protein abundance is 0.862 ± 0.097 (concentration: 8mM) and 0.848 ± 0.055 (concentration: 10mM).

Consider UniProt Q8IZ81|D6RBS5, for which the NP40-soluble protein abundance is, setting by setting: (concentration: 0.1mM) 1.12 ± 0.15; (concentration: 0.5mM) 1.15 ± 0.2; (concentration: 1mM) 0.932 ± 0.066; (concentration: 2mM) 0.934 ± 0.069; (concentration: 4mM) 0.944 ± 0.063; (concentration: 6mM) 0.877 ± 0.048. Further, the NP40-soluble protein abundance runs as follows: (concentration: 8mM) 0.958 ± 0.13; (concentration: 10mM) 0.802 ± 0.051.

With RABGGTA (UniProt Q92696), the NP40-soluble protein abundance (concentration: 0.1mM) was 1.04 ± 0.026; the NP40-soluble protein abundance (concentration: 0.5mM) was determined as 1.04 ± 0.075; the NP40-soluble protein abundance (concentration: 1mM) worked out at 0.896 ± 0.022; the NP40-soluble protein abundance (concentration: 2mM) is 0.916 ± 0.068; the NP40-soluble protein abundance (concentration: 4mM) came out at 0.91 ± 0.037; the NP40-soluble protein abundance (concentration: 6mM) was determined as 0.889 ± 0.032. Further, the NP40-soluble protein abundance by setting is: (concentration: 8mM) 0.847 ± 0.037; (concentration: 10mM) 0.849 ± 0.07.
